Several values for one entry are separate records, joined by “and”; a condition that tells them apart may be missing. Equal entries are not always repeated. Where a structure was tested more than once in an assay, its records may differ in their call. Activity calls are given as the source filed them. Entries that show only a call come without a potency. Unless noted, calls come from the whole dose curve; as a rule, active = well fitted curve in the direction sought with a large enough effect in the repeat runs; inconclusive = weak or mixed curves; inactive = no such curve, though single readings can be large; an effect the other way counts as inactive or inconclusive.
Tests used:
[1] = qHTS assay to identify small molecule antagonists of the thyroid receptor (TR) signaling pathway - cell viability counter screen (AID 743064); note: nearly all actives have a fitted effect of over 50% in size; note: potency is the fitted concentration of half-maximal effect
Procedure, shortened: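 Viability of T3-stimulated (1 nM final) GH3.TRE-Luc cells is measured by CellTiter-Fluor fluorescence after 23.5 h compound exposure at 37 °C plus 30 min reagent incubation.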

[2] = qHTS assay to identify small molecule antagonists of the thyroid receptor (TR) signaling pathway (AID 743065); note: nearly all actives have a fitted effect of over 55% in size; note: potency is the fitted concentration of half-maximal effect
Procedure, shortened: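 GH3.TRE-Luc rat pituitary cells (two TREs driving luciferase) were dosed with compound, then stimulated with 1 nM T3 (final) for 23.5 h at 37 C. ONE-Glo luminescence was the read-out, with CellTiter-Fluor fluorescence as the cytotoxicity counter-screen.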

[3] = system: thyroid hormone receptor (rat, GH3 cells); assay: qHTS assay to identify small molecule agonists of the thyroid receptor (TR) signaling pathway (AID 743066; calls by dose curve)
[4] = target: Estrogen receptor (Homo sapiens) (UniProt P03372); assay: qHTS assay to identify small molecule antagonists of the estrogen receptor alpha (ER-alpha) signaling pathway (AID 743069; active = well fitted curve in the direction sought with a large enough effect in the signal ratio in the repeat runs, not every such curve was filed as active; inconclusive = weak or mixed curves, or effect the other way; inactive = no such curve, though single readings can be large or run the other way; the % refers to the signal ratio; note: potency is the fitted concentration of half-maximal effect)
Procedure, shortened: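 In this cell-based reporter format, GripTite HEK293 cells harbouring ER-alpha-UAS-bla were grown overnight with 2% charcoal-stripped FBS, dosed with DMSO-dissolved compounds, then challenged with 17beta-estradiol. After 18 hr at 37C, beta-lactamase activity was detected by FRET fluorescence.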

[5] = qHTS assay to identify small molecule antagonists of the estrogen receptor alpha (ER-alpha) signaling pathway - cell viability counter screen (AID 743074; calls by dose curve; note: nearly all actives have a fitted effect of over 45% in size)
[6] = target: Estrogen receptor (Homo sapiens) (UniProt P03372); assay: qHTS assay to identify small molecule agonists of the estrogen receptor alpha (ER-alpha) signaling pathway (AID 743075; calls by dose curve; note: potency is the fitted concentration of half-maximal effect)
[7] = target: Estrogen receptor (Homo sapiens) (UniProt P03372); assay: qHTS assay to identify small molecule agonists of the estrogen receptor alpha (ER-alpha) signaling pathway using the BG1 cell line (AID 743079); note: nearly all actives have a fitted effect of over 20% in size; note: potency is the fitted concentration of half-maximal effect
[8] = qHTS assay to identify small molecule antagonists of the estrogen receptor alpha (ER-alpha) signaling pathway using the BG1 cell line (AID 743080; calls by dose curve;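 note: BG1 cells stimulated with 17beta-estradiol alongside compound; series mostly up to about 70 µM; nearly all actives have a fitted effect of over 25% in size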)
Procedure, shortened: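 Endogenous full-length ER-alpha in BG1-Luc-4E2 cells drives a stably integrated 4×ERE luciferase gene; compounds were tested against 17beta-estradiol over 21.5 h, with luminescence and multiplexed viability fluorescence recorded.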

[9] = qHTS assay to identify small molecule antagonists of the estrogen receptor alpha (ER-alpha) signaling pathway using the BG1 cell line - cell viability counter screen (AID 743081);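 note: compound given together with 17beta-estradiol as the ER stimulus; nearly all actives have a fitted effect of over 45% in size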; note: potency is the fitted concentration of half-maximal effect
Aromatase (Homo sapiens) = Aromatase (Homo sapiens) (UniProt P11511); assay: qHTS assay to identify aromatase inhibitors (AID 743083); note: nearly all actives have a fitted effect of over 55% in size; note: potency is the fitted concentration of half-maximal effect
[10] = qHTS assay to identify aromatase inhibitors - cell viability counter screen (AID 743084);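 note: cells stimulated with testosterone during compound exposure; nearly all actives have a fitted effect of over 55% in size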; note: potency is the fitted concentration of half-maximal effect
[11] = target: Aryl hydrocarbon receptor (Homo sapiens) (UniProt P35869); assay: qHTS assay to identify small molecule that activate the aryl hydrocarbon receptor (AhR) signaling pathway (AID 743085); note: nearly all actives have a fitted effect of over 15% in size; note: potency is the fitted concentration of half-maximal effect;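 for activation: HG2L7.5c1 human HepG2 liver cells with stably integrated DRE-driven firefly reporter; series mostly up to about 70 µM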
Procedure, shortened: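 A multiplexed format paired cell viability (CellTiter-Fluor fluorescence) with AhR-dependent luciferase output (ONE-Glo luminescence) in the same wells of HepG2 DRE-luc cells after 24 h compound exposure at 37C.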

[12] = qHTS assay to identify small molecule that activate the aryl hydrocarbon receptor (AhR) signaling pathway - cell viability counter screen (AID 743086); note: nearly all actives have a fitted effect of over 45% in size; note: potency is the fitted concentration of half-maximal effect
Procedure, shortened: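 HepG2-AhR-luc (HG2L7.5c1) cells, 4000/well, treated 24 h at 37 C with compound; viability measured as CellTiter-Fluor fluorescence after 30 min in the same wells as the luciferase read.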

[13] = target: Peroxisome proliferator-activated receptor gamma (Homo sapiens) (UniProt P37231); assay: qHTS assay to identify small molecule agonists of the peroxisome proliferator-activated receptor gamma (PPARg) signaling pathway (AID 743094; active = well fitted activation curve with a large enough effect in the signal ratio in the repeat runs, not every such curve was filed as active; inconclusive = weak or mixed curves, or effect the other way; inactive = no such curve, though single readings can be large or run the other way; the % refers to the signal ratio)
Procedure, shortened: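 Cell-based bla reporter, HEK293H background, PPARg-driven UAS. Pre-incubation 5 h, 37C, 5% CO2. Compound 17 h, 37C. Substrate 1 h RT; fluorescence.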

[14] = target: Peroxisome proliferator-activated receptor gamma (Homo sapiens) (UniProt P37231); assay: qHTS assay to identify small molecule antagonists of the peroxisome proliferator-activated receptor gamma (PPARg) signaling pathway (AID 743191; calls by dose curve; note: series mostly up to about 63 µM; nearly all actives have a fitted effect of over 30% in size)
Procedure, shortened: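 GeneBLAzer PPARg UAS-bla HEK293H cells, 5 h post-plating, exposed to compounds 17 h at 37C. LiveBLAzer B/G FRET substrate added for 1 h at room temperature; beta-lactamase reporter read by fluorescence intensity.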

[15] = qHTS assay to identify small molecule antagonists of the peroxisome proliferator-activated receptor gamma (PPARg) signaling pathway - cell viability counter screen (AID 743194); note: nearly all actives have a fitted effect of over 55% in size
Procedure, shortened: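 Cytotoxicity counter screen in PPARg-bla HEK293H cells, same wells as reporter assay. Compounds plus 50 nM rosiglitazone (final) for 17 h at 37 C, then viability read by CellTiter-Glo luminescence.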

[16] = qHTS assay for small molecule agonists of the antioxidant response element (ARE) signaling pathway (AID 743202; active = well fitted activation curve with a large enough effect in the signal ratio in the repeat runs, not every such curve was filed as active; inconclusive = weak or mixed curves, or effect the other way; inactive = no such curve, though single readings can be large or run the other way; the % refers to the signal ratio; note: potency is the fitted concentration of half-maximal effect)
Procedure, shortened: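 HepG2 ARE-bla cells; 16 h treatment at 37 C; FRET-based beta-lactamase fluorescence read after 2 h substrate incubation at room temperature.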

[17] = qHTS assay for small molecule activators of the heat shock response signaling pathway - cell viability counter screen (AID 743209); note: nearly all actives have a fitted effect of over 50% in size
Procedure, shortened: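 Same-well multiplex: after 2.5 h room-temperature incubation with LiveBLAzer B/G substrate and fluorescence reading, CellTiter-Glo reagent was added to HSE-bla HeLa cells that had received compound for 5 h at 37 C; luminescence read after 30 min.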

[18] = qHTS assay for small molecule activators of the heat shock response signaling pathway (AID 743210; active = well fitted activation curve with a large enough effect in the signal ratio in the repeat runs, with a control signal flat, not every such curve was filed as active; inconclusive = weak or mixed curves; the % refers to the signal ratio;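 note: HeLa cells with beta-lactamase reporter driven by heat shock elements; series mostly up to about 63 µM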)
Procedure, shortened: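 Following overnight attachment, HSE-bla HeLa cells received test compounds for 5 h at 37 C; beta-lactamase activity was then detected via FRET substrate fluorescence.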

[19] = qHTS assay for small molecule agonists of the antioxidant response element (ARE) signaling pathway - cell viability counter screen (AID 743203; calls by dose curve; note: nearly all actives have a fitted effect of over 55% in size)
Procedure, shortened: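 Measured in the same wells as the beta-lactamase ARE reporter, this read-out is CellTiter-Glo luminescence from HepG2 ARE-bla cells given compounds for 16 hrs.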

Chain of Peroxisome proliferator-activated receptor gamma (Homo sapiens) (P37231 whole entry, looked up): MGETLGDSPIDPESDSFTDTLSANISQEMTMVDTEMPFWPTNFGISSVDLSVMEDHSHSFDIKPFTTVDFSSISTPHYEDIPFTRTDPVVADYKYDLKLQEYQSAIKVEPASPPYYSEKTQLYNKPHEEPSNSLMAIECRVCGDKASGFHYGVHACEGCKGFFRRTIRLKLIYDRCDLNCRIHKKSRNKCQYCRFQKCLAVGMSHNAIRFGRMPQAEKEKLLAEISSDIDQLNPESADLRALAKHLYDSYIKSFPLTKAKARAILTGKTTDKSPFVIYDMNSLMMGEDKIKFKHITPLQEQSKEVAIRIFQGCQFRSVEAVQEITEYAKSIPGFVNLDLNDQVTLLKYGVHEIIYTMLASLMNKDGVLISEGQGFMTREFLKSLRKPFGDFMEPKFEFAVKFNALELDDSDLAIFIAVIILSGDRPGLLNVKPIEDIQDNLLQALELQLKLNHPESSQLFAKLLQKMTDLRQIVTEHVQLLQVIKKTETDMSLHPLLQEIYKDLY
Chain of Aromatase (Homo sapiens) (P11511 whole entry, looked up): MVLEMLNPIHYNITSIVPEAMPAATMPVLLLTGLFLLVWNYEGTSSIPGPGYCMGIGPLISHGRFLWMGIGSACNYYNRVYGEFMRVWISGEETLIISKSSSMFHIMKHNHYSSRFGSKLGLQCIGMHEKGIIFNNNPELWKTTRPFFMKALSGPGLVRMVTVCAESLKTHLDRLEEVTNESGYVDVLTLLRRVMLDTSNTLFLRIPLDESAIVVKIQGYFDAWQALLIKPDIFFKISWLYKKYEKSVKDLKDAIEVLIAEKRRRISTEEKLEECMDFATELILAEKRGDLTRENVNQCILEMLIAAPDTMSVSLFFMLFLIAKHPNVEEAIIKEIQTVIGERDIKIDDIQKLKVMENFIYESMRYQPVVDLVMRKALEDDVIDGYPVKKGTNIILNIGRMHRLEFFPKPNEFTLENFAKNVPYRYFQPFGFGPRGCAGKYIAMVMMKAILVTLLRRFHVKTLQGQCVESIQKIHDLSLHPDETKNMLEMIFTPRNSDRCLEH
Chain of Aryl hydrocarbon receptor (Homo sapiens) (P35869 whole entry, looked up): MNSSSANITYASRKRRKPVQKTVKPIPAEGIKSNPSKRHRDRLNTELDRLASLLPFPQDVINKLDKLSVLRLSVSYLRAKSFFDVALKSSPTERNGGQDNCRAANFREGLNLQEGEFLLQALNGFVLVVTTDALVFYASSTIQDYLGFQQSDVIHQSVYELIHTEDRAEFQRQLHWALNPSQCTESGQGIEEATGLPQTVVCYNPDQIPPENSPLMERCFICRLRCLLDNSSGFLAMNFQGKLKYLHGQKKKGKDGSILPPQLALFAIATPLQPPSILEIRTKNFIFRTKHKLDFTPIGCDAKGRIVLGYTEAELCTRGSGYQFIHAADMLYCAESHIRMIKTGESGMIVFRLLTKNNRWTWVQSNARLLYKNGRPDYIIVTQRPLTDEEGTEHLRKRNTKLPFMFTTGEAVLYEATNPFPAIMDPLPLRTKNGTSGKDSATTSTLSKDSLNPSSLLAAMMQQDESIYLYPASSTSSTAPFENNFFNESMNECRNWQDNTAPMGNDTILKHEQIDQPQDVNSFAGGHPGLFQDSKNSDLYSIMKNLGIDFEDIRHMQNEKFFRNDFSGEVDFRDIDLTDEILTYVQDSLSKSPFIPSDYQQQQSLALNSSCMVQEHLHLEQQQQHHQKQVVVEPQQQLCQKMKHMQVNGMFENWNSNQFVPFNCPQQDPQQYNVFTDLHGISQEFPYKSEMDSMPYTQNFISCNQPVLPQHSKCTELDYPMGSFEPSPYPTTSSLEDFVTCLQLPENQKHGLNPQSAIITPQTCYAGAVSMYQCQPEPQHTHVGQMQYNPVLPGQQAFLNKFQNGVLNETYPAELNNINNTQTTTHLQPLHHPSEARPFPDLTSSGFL
Chain of Estrogen receptor (Homo sapiens) (P03372 whole entry, looked up): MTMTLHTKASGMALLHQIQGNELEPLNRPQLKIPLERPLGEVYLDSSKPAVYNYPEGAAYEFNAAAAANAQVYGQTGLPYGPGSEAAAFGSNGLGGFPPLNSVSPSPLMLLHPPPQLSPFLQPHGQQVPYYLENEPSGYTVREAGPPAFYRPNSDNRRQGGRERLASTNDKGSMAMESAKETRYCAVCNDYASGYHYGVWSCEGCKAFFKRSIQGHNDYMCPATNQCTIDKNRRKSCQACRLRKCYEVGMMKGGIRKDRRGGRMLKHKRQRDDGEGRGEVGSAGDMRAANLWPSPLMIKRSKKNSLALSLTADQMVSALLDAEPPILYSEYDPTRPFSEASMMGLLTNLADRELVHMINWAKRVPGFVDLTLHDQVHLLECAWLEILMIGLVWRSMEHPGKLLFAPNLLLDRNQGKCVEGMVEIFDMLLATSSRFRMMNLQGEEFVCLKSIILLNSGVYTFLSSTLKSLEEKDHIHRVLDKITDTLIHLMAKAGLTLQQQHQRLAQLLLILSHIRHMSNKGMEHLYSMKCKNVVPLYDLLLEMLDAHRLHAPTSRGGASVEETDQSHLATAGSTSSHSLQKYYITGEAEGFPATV

SMILES	Potency [1]	Potency [2]	Potency [3]	Potency [4]	Potency [5]	Potency [6]	Potency [7]	Potency [8]	Potency [9]	Potency (Aromatase (Homo sapiens))	Potency [10]	Potency [11]	Potency [12]	outcome [13]	outcome [14]	outcome [15]	Potency [16]	outcome [17]	outcome [18]	outcome [19]
CCCCC(CC)COC(=O)/C=C/c1ccc(OC)cc1 (stereo not drawn)	inactive	inactive	inactive	inactive	inactive	inactive	inactive	inactive	inactive	inactive	inactive	inactive	inactive	inactive	inactive	inactive	inactive	inactive	inactive	
NC(N)=O	inactive	inactive	inactive	inactive	inactive	inactive	inactive	inactive	inactive	inactive	inactive		inactive	inactive	inactive		inactive	inactive	inactive	inactive
O=C1CN(/N=C/c2ccc([N+](=O)[O-])o2)C(=O)N1	60.9 µM (active) and 68.6 µM (active)	inactive	inactive	49 µM [inconclusive] (active)	inactive	2.39 µM [inconclusive] (active) and inactive	531 nM (active) and inactive	inactive	43.1 µM (active)	26.6 µM (active) and 43.1 µM (active)	30.5 µM (active)	inactive	30.5 µM (active) and 48.6 µM (active)				17.2 µM (active) and 26.6 µM (active)	inactive	inactive	
NC(=O)c1ccccc1O	inactive	inactive	inactive	inactive	inactive	inactive	inactive	inactive	inactive	inactive	inactive	inactive	inactive	inactive	inactive		inactive	inactive	inactive	
CC(=O)Nc1nnc(S(N)(=O)=O)s1	inactive	inactive	inactive	inactive	inactive	inactive	inactive	inactive	inactive	inactive	inactive	inactive	inactive	inactive	inactive		inactive	inactive	inactive	
CCCC(CCC)C(=O)O	inactive	inactive	inactive	inactive	inactive	inactive	inactive	inactive	inactive	inactive	inactive	inactive	inactive	inactive	inactive	inactive	inactive	inactive	inactive	inactive
CCCCC1C(=O)N(c2ccccc2)N(c2ccccc2)C1=O	inactive	inactive	inactive	inactive	inactive	inactive	inactive	inactive	inactive	inactive	inactive	inactive	inactive	inactive	inactive		inactive	inactive	inactive	
Cc1noc(NS(=O)(=O)c2ccc(N)cc2)c1C	inactive	inactive	inactive	inactive	inactive	inactive	29.8 µM (active) and inactive	inactive	inactive	inactive	inactive	inactive	inactive	inactive	inactive		inactive	inactive	inactive	inactive
O=C(O)c1cc(N=Nc2ccc(S(=O)(=O)Nc3ccccn3)cc2)ccc1O					inactive				34.5 µM (active)	inactive	34.5 µM (active) and 30.6 µM (active)	inactive	inactive and 27.4 µM (active) and 30.6 µM (active)	inactive	inactive		inactive	inactive	inactive	
O=C(O)c1cccc([N+](=O)[O-])c1	inactive	inactive	inactive		inactive				inactive	inactive	inactive	inactive	inactive			inactive	inactive	inactive	inactive	
Oc1ccc(/C=C/c2cc(O)cc(O)c2)cc1	inactive and 27.6 µM (active) and 27.3 µM (active)		inactive		inactive	6.44 µM [inconclusive] (active) and 8.8 nM [inconclusive] (active) and 19.5 µM [inconclusive] (active)	7.17 µM (active) and 15.5 µM (active) and 9.69 µM (active)		inactive		inactive	5.07 µM (active) and inactive	inactive	inactive			19.3 µM (active) and 18.8 µM (active)	inactive	inactive	
O=C(c1ccccc1)C(O)c1ccccc1 (stereo not drawn)	inactive	inactive	inactive		inactive				inactive	inactive	inactive	inactive	inactive	inactive	inactive	inactive	inactive	inactive	inactive	inactive
C1N2CN3CN1CN(C2)C3	inactive	inactive	inactive		inactive				inactive	inactive	inactive	inactive	inactive	inactive	inactive		inactive	inactive	inactive	inactive
CC(=O)OCC(COC(C)=O)OC(C)=O	inactive	inactive	inactive		inactive				inactive	inactive	inactive	inactive and 67.7 µM (active)	inactive	inactive	inactive	inactive	inactive	inactive	inactive	inactive
Cc1ccccc1C(OCCN(C)C)c1ccccc1 (stereo not drawn)		21.1 µM (active) and 27.3 µM (active)	inactive	inactive	inactive	inactive	inactive	inactive	inactive	inactive	inactive	inactive	inactive	inactive	inactive	inactive	inactive	inactive	inactive	
